AMA1 RON2 block = AMA1-RON2 (P. falciparum) interaction inhibition | AID 720542 | Potency, µM (highest dose often 58.2 µM), inactives show at the top dose activity change, negative = inhibition, usual class: inhibitors | hit rate 0.2% among 360,000 | AlphaScreen AMA1-biotinylated RON2 peptide binding;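 note: 0% = vehicle wells and -100% = peptide control; nearly all actives have a fitted effect of over 45% in size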
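AMA1 (3D7) with his tag at 25 nM final met compounds first, then biotinylated RON2 peptide at 25 nM; detection used donor plus acceptor beads, 10 µg/mL apiece, read by AlphaScreen after 30 min at room temperature.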
Pf growth 96h = inhibits malaria parasite growth, 96 h; AID 504834; hit rate 6.9% among 320,000; P. falciparum luciferase reporter growth, 96 h; Potency, µM (highest dose often 28.7 µM), without a hit: top-dose activity change, negative = inhibition, most hits filed as inhibitors
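Parasite growth measured via integrated firefly luciferase reporter in P. falciparum. Infected erythrocytes at 2% hematocrit, 0.05% parasitemia final were treated 96 hours at 37 C under 5% CO2, and luminescence was read.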
AmpC inh detg = AmpC beta-lactamase inhibition with detergent present; P00811; AmpC hydrolysis of nitrocefin, absorbance 480 nm, 0.01% Triton; Potency, µM (doses to about 114 µM), for inactives: at the top dose activity change, negative = inhibition, usual class: inhibitors; hit rate 0.041% among 370,000;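 note: 0% = no-compound wells and -100% = no-enzyme wells; nearly all actives have a fitted effect of over 25% in size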
Target sequence (P00811 whole entry, looked up): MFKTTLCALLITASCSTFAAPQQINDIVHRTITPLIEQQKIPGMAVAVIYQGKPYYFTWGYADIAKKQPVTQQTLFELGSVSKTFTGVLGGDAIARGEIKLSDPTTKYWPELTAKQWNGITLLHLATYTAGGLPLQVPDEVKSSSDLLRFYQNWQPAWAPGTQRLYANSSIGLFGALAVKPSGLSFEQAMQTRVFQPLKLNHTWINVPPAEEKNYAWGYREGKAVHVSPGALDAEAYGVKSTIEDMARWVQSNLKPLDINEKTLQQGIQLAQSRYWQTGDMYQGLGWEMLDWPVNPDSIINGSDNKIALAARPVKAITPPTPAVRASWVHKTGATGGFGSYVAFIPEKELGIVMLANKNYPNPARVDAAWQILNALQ
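AmpC (5.3 nM in the dispensed reagent) in 20 mM phosphate pH 7.0 with 0.01% (detergent screen) or 0.0001% Triton X-100 was preincubated with compounds for 15 min at room temperature. Nitrocefin was then added from an 800 uM solution, and hydrolysis was followed at 480 nm.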
HCV inh = inhibitors of hepatitis C virus infection; hit rate 3.4% among 340,000; Huh7.5.1 HCVcc-Cre infection, luciferase reporter, 44 h; Potency, µM (top dose mostly 41.8 µM), inactives show at the top dose activity change, negative = inhibition, hits mostly inhibitors; AID 651820
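After 44 h co-culture of compound, cells and HCVcc-Cre (~0.5 moi), substrate is added for 15 min at room temperature and luciferase measured over 15 sec. Cells were seeded at 1,000/well and pre-cultured 4 h.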
AmpC inh no detg = blocks E. coli AmpC beta-lactamase in detergent-free assay; P00811; AmpC nitrocefin hydrolysis, absorbance 480 nm, 0.0001% Triton; Potency, µM (series often up to 57.1 µM), for the others: top-dose activity change, negative = inhibition, hits mostly inhibitors; hit rate 0.52% among 330,000;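 note: plate controls were no compound for no effect and no enzyme for full effect; nearly all actives have a fitted effect of over 20% in size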
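AmpC (5.3 nM in the dispensed reagent) in 20 mM phosphate pH 7.0 with 0.01% (detergent screen) or 0.0001% Triton X-100 was preincubated with compounds for 15 min at room temperature. Nitrocefin was then added from an 800 uM solution, and hydrolysis was followed at 480 nm.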
Pf growth 48h = P. falciparum growth inhibition at 48 hours (one generation); hit rate 5.9% among 310,000; P. falciparum luciferase growth in erythrocytes, 48 h; Potency, µM (highest dose often 28.7 µM), without a hit: at the highest dose activity change, negative = inhibition, actives largely listed as inhibitors
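In quantitative HTS format, infected erythrocytes bearing luciferase-reporter parasites were treated for a single generation at 37 C. Luminescence after adding detection reagent served as the growth measure.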
Starred values were filed as active, the others as inactive; u = inconclusive; x = not tested or not shown; ! = a repeat was not active; [ ] = dose if it differs, or a comment. Hits are enriched below; roughly 11% of the tested compounds scored in any of these assays. Calls come from the whole dose curve; as a rule, active = well fitted curve in the direction sought with a large enough effect; inconclusive = small, poorly fitted or top-dose-only effect, or another doubt; inactive = no such curve, though single readings can be large; an effect the other way counts as inactive or inconclusive. Unless noted, % is set by controls: 0 for no effect and ±100 for the full control effect; potency is the fitted concentration of half-maximal effect.

SMILES	AMA1 RON2 block	Pf growth 96h	AmpC inh detg	HCV inh	AmpC inh no detg	Pf growth 48h
CNC(=O)CN(c1cccc(Br)c1)S(C)(=O)=O	4.6%	x	u	5.5%	-4.2%	16.0%
Cc1ccc(CCNC(=O)c2ccc(CNS(=O)(=O)c3ccccc3)cc2)cc1	x	x	-4.2%	x	x	x
FC(F)(F)c1cccc(NC(=S)NC(c2ccccc2)c2ccccc2)c1	6.5%	2.62µM*	-7.0%	u	-16.5%	3.7µM*
CCSC1=C(C#N)C(c2cccc(Br)c2)CC(=O)N1 (stereo not drawn)	2.6%	13.1%	u	-5.0%	11.3%	6.57µM*
COc1ccc(NC(=S)N2CCC(c3ccccc3)C2)cc1 (stereo not drawn)	-5.8%	9.5%	4.1%	3.6%	-17.7%	-0.1%[0.00184 µM]
CN1OC[C@@H]2CN(Cc3ccc4c(c3)OCO4)[C@H](c3ccc(N4CCCCC4)cc3)C[C@@H]21	14.1µM*	x	x	x	x	x
CCN(C(=O)C(C)N1C(=O)/C(=C/c2ccco2)SC1=S)C1CCS(=O)(=O)C1 (stereo not drawn)	-22.7%	u	-2.8%	14.1µM*	40.2%	u
NC(=O)C1(N2CCCCC2)CCN(C(=O)Nc2ccccc2C(F)(F)F)CC1	10.9%	1.65µM*	-2.6%	-0.5%	0.2%	5.3%
CCOc1ccc(NC(=O)N(C)CCc2c(C)nn(C)c2C)cc1	x	x	16.5%	x	x	x
O=C(O)CSCC(=O)N1CCN(c2ccnc3cc(Cl)ccc23)CC1	6.4%	u	-8.5%	-10.3%	-0.8%	u
CN1C2CCC1CC(OC(=O)c1c[nH]c3ccccc13)C2 (stereo not drawn)	-4.9%	u	u	u	-24.0%	11.7µM*!
CCn1c(Cc2ccccc2)nnc1SCC(=O)Nc1ccccc1N1CCOCC1	29.6%	3.29µM*	2.5%	-3.6%	79.9%	u
O=C(CNCc1cccs1)Nc1ccc(S(=O)(=O)N2CCCCC2)cc1	-10.4%	18.4%	-2.7%	20.0%	-27.5%	-12.7%
Fc1ccccc1OCCCCCCN1CCCC1	2.8%	-9.3%	3.5%	7.94µM*	51.7%	-29.3%
CCCCN(CCCC)CCCNC(=O)c1cc(-c2ccc(Cl)s2)nc2ccccc12	x	x	-3.8%	x	x	x
C[C@H]1O[C@@H](O[C@H]2[C@@H](O)C[C@H](O[C@H]3[C@@H](O)C[C@H](O[C@H]4CC[C@@]5(C)[C@H](CC[C@@H]6[C@@H]5CC[C@]5(C)[C@@H](C7=CC(=O)OC7)CC[C@]65O)C4)O[C@@H]3C)O[C@@H]2C)C[C@H](O)[C@@H]1O	0.0%	4.15µM*	-4.2%	-11.0%[8.37 µM]	128.8%	u
COc1ccc2nc(NC(=O)c3ccoc3C)sc2c1	-14.3%	7.1%	u	14.1µM*	-23.5%	70.7%
COc1ccc(CNC(=O)c2ccc(Cl)c(S(=O)(=O)N3CCOCC3)c2)cc1OC	-1.6%	u	-0.6%	u	0.6%	u
COc1ccc(S(=O)(=O)Nc2cccc(-c3ccc(N4CCCCCC4)nn3)c2)cc1	x	x	-5.6%	x	x	x
N#Cc1ccc(CSc2nnc(-c3cccs3)n2-c2ccccc2)cc1	-18.5%	16.5µM*	3.1%	0.631µM*	-2.8%	u
Cc1ccc(C(=O)c2oc3ccccc3c2NC(=O)C(C)Oc2ccccc2Cl)cc1 (stereo not drawn)	x	x	29.7%	x	x	x
CCOC(=O)c1cnc(-n2nc(C)cc2C)nc1NNc1nc(C)cc(C)n1	56.8%	2.94µM*	-2.4%	u	-8.3%	0.586µM*
CN(C)c1cc[n+](CC(=O)N2CCCc3ccccc32)cc1	-4.8%	u	u	-2.2%	0.5%	5.22µM*

Assay outcomes (PubChem)
